# Test results reported in article PMC13494018.
# B1: design_596_3e5f537c-0703-45f0-993f-ff416531349a_232_dldesign_0_cycle1_af2pred (protein)
# chain: LKAEAAEKSAEARELIAEAETLAKNIKNLSKEEAKEALKVAEEALKKAKEAAKLMAKVGEEELGKKLLERAKKAYKETKEAVKKKLK
# B2: design_596_3e5f537c-0703-45f0-993f-ff416531349a_1970_dldesign_0_cycle1_af2pred (protein)
# chain: DEEEKEKKLEEARKAKDEAEEALDKAMEKASPEEALELLEEYRKVSKEAQKLVKEEGVEGAAEAAKLLKEQKKYFEEKYKEL
# B3: design_596_3e5f537c-0703-45f0-993f-ff416531349a_1819_dldesign_0_cycle1_af2pred (protein)
# chain: HAATVKAVAAEAKELAEEKIKAMKENAKDEEGIKLAVNSMKRFADNDAKLGPEAGAAAKAEYEKVEKAAKEIIKEAKA
# B4: design_596_3e5f537c-0703-45f0-993f-ff416531349a_2018_dldesign_0_cycle1_af2pred (protein)
# chain: AAEKKAKAEAKKIVEEAAKIAKEKGYDEGMKYAYKASKELAEKYGKEYGAKAFEEAVDAIGDELAKKVKE
# B5: design_596_3e5f537c-0703-45f0-993f-ff416531349a_2320_dldesign_0_cycle1_af2pred (protein)
# chain: KKVEELKKKMLEELEKIIEIAKTLPPEEAERLITFAKAARERGEKKGVRGLAKAALNVAFEASKYEETKEAAEKLEELANEIIKLT
# B6: design_597_f3dcd2b3-c7aa-4b15-88bc-bbb8d01a18cd_98_dldesign_0_cycle1_af2pred (protein)
# chain: AERVEAAGKIALARIDKAGKGTKEELAVASAQAMALVGVTAGASDEEIDAMVDKVEAAAKGANPVADAKKVLTAAIKELAAK
# B7: design_596_3e5f537c-0703-45f0-993f-ff416531349a_666_dldesign_0_cycle1_af2pred (protein)
# chain: SEEGKKKVEEAKKRAEKAKKKAKEAIKKSKEEGKAAVYSLLGIAESFKLLAKAMAKTDPEAGKKIKEVAEEAEKKAKELLEEVEK
# B8: design_596_3e5f537c-0703-45f0-993f-ff416531349a_566_dldesign_0_cycle1_af2pred (protein)
# chain: DKLVEEAKKAAEEAEKLLDKAIKVSPKAAAEAATAYALYENALSAAESGSATEEEVKAQLEKGKEKLKKAKEIMKKEEEKK
# B9: design_596_3e5f537c-0703-45f0-993f-ff416531349a_2235_dldesign_0_cycle1_af2pred (protein)
# chain: GLYEEAKKEAKEAFSYGIAYLSAVSAKDPSLAPEAEKELEEAFEKVEKALKDAKSGKNPEKALKEIKEIRDEWKEKLKEARA
# B10: design_597_f3dcd2b3-c7aa-4b15-88bc-bbb8d01a18cd_135_dldesign_0_cycle1_af2pred (protein)
# chain: MLTVMQAADIIIDKGAEEAKKAMVETALDVAKKYGIEAGRKAARTLSRIFKNAYGEEEGKEAEKEVLEALEKLEKE
# B11: design_596_3e5f537c-0703-45f0-993f-ff416531349a_1563_dldesign_0_cycle1_af2pred (protein)
# chain: AEKHLKEAKKLAEEAKKLAEEAEKDPSTAPEKAKKAEEAARKAREEAKKAAEADPSVAPEAAKAAQEAYEARAVAEAVANRYLK
# B12: design_596_3e5f537c-0703-45f0-993f-ff416531349a_778_dldesign_0_cycle1_af2pred (protein)
# chain: AAAEEEKEQKEKLEEVKELAKKMVEEVKEYAKKTTVEEAKKYLDEKKKELFKYAREKVGYEGVEEAVEAYGEARTAILKLEKN
# B13: design_596_3e5f537c-0703-45f0-993f-ff416531349a_512_dldesign_0_cycle1_af2pred (protein)
# chain: DADTIRAASKALKAAGKDPKTAPLAKEAKEALFKGLEYENKDPKKAAEYYKKAAELLRKLAEKAEAKEELLKVAEELEKKAEELKKK
# B14: design_596_3e5f537c-0703-45f0-993f-ff416531349a_642_dldesign_0_cycle1_af2pred (protein)
# chain: SLEENYELAKRVAEAAKEAGKEAKKAGPELAPIGEKAEKEAKELLKEAELAYKDPSYIPEAGKEAQKALEAKAEADWAIAQYK
# B15: design_596_3e5f537c-0703-45f0-993f-ff416531349a_466_dldesign_0_cycle1_af2pred (protein)
# chain: EEERTKLIKEASDLRREAIALLREAGKAADPATAGAAVFAIPDLEAFTAAAAAAAKAYPELAATWEAAAAKATASHAAVEKAEKL
# B16: design_596_3e5f537c-0703-45f0-993f-ff416531349a_508_dldesign_0_cycle1_af2pred (protein)
# chain: KEKIQKEGLKEIEKIAEEGIKEAKKYAEEGKYEEAKKIAKEALEKMREKAKELGEKVGEEAQKQGAKIIQKAREELSEYVQKAKLKK
# B17: design_596_3e5f537c-0703-45f0-993f-ff416531349a_533_dldesign_0_cycle1_af2pred (protein)
# chain: SAITEQNKKEALAERAKHVGEAAVKQAKAHAGDVAYIEKLQKQALEAGKKANEEGKKAAEAAAKEIAKIAAQAKAAK
# B18: design_596_3e5f537c-0703-45f0-993f-ff416531349a_1683_dldesign_0_cycle1_af2pred (protein)
# chain: EEEKRREAAERLRELAKKALEDVENAPEYLEEAAREAEKVGDYTTAVLLEQLAEDVRKASPEEAVKFVRAGAERALRSAERLL
# B19: design_596_3e5f537c-0703-45f0-993f-ff416531349a_1052_dldesign_0_cycle1_af2pred (protein)
# chain: GEEKLKEAKKEAEKKLEELKKKGKEVGPEAVKIVEKAKERIEKKYKEAEKMKNKEAGALSFEEFAKDAIEAAKKQIEKLAKEKA
# B20: design_596_3e5f537c-0703-45f0-993f-ff416531349a_2173_dldesign_0_cycle1_af2pred (protein)
# chain: SELKDLLSEAERARHKAEAIATRAKELAKYDPKEAKKIADEAKKVAEEAKKAAELAEKDPEKGKEAIKKVKEKVKKLEKKVKALEKKV
# B21: design_596_3e5f537c-0703-45f0-993f-ff416531349a_988_dldesign_0_cycle1_af2pred (protein)
# chain: VEKVAKEAKKAAKEARKEAKKTKDGKAAQELLEAASEAEGYAILAEKDPKYAPKAKEAAKKAKELVEKVKKE
# B22: design_597_f3dcd2b3-c7aa-4b15-88bc-bbb8d01a18cd_362_dldesign_0_cycle1_af2pred (protein)
# chain: AAEKAKKAADAFRAIAKAAKLALEDPEKGAAAIQAAVDAAKKESPEIAPYVAAVAEEKLAAVKAKLAAAAAA
# B23: design_596_3e5f537c-0703-45f0-993f-ff416531349a_1686_dldesign_0_cycle1_af2pred (protein)
# chain: MDEEIKKKAIEIAQKALEAAAEYEAKAIRTGDEESKKKAEELRELAKKIREALKEGNIEEAKKYAEKAKKLIEEA
# B24: design_596_3e5f537c-0703-45f0-993f-ff416531349a_1289_dldesign_0_cycle1_af2pred (protein)
# chain: MNDALAAESYGEGLVEDAEKEAKEAIEKGASPEELKKVAKKARERAERVRRYAERRAKEAENSEEVLAAGEKAVKKLEEIAKELEKAA
# B25: design_597_f3dcd2b3-c7aa-4b15-88bc-bbb8d01a18cd_323_dldesign_0_cycle1_af2pred (protein)
# chain: EEVEKKLKELAEKVKKAKELAEKDPEKGIELAKEAIKEAQKLGKEADEETKKKLAEVAEEAVEVRFEALEKLVKS
# B26: design_597_f3dcd2b3-c7aa-4b15-88bc-bbb8d01a18cd_271_dldesign_0_cycle1_af2pred (protein)
# chain: DEAKKKAAEELAEAYEYVAEALALGKKTNEEAKKLAKEAKEEFKKYRDKAKALYKAGNYEEAYKEAKKAYEESKKKLEEIKKIAE
# B27: design_596_3e5f537c-0703-45f0-993f-ff416531349a_2330_dldesign_0_cycle1_af2pred (protein)
# chain: EEALKKAEERYEKYGKKALELAEKVGLKEEVEEGIKDPSKMPEVIKKLEELGEENPEVRKDAYLAASYLQRAQQAYETKKKIEAA
# B28: design_596_3e5f537c-0703-45f0-993f-ff416531349a_338_dldesign_0_cycle1_af2pred (protein)
# chain: GSMEEKKKKEVEEAEKEAEKILEKAKKEAEKAAKKSPAQAVEVALEALSELKYLGSKYPEKAEEFEKRGRELVEEYKKKAE
# B29: design_597_f3dcd2b3-c7aa-4b15-88bc-bbb8d01a18cd_63_dldesign_0_cycle1_af2pred (protein)
# chain: GEAKAEELIKKAKEALREFAETGSLEALDKAEEYAEEISKFTPEVRAKAAEELEKVGEEGSPAARAVAKNLADYLK
# B30: design_596_3e5f537c-0703-45f0-993f-ff416531349a_2079_dldesign_0_cycle1_af2pred (protein)
# chain: MEKEELQRRLKETAEKLAEKHPEAAPAARLVIRVGEKANAEEVRKLLELTEKALGENWKEYAAEATEYAVEIEADILVKELK
# B31: design_596_3e5f537c-0703-45f0-993f-ff416531349a_2108_dldesign_0_cycle1_af2pred (protein)
# chain: DAVKKAAEEGKERVRRRAEREKKRVTPEARPEIEKAEEKGVKKVEEAAKGTVKEVANAAQEGITEVIEVGAENKIKA
# B32: design_596_3e5f537c-0703-45f0-993f-ff416531349a_1302_dldesign_0_cycle1_af2pred (protein)
# chain: KEKLIEEAKKEAKEVVEKAKAILKSKAKEGKLEEGIKEAANLLQEFQQKLTEISFENPEVKEDMEKIFKEARDELKAEIEAAKAA
# B33: design_596_3e5f537c-0703-45f0-993f-ff416531349a_2102_dldesign_0_cycle1_af2pred (protein)
# chain: AEAVAEEMLARIEEARDALTAADPTLADIADSIADAAKERMRAAAAEGRAEEVAEVGERAVRTLEHLAKLAK
# B34: design_596_3e5f537c-0703-45f0-993f-ff416531349a_2087_dldesign_0_cycle1_af2pred (protein)
# chain: MAEKLVEKAKAEMKKLVEEAKKGNPEEARKIRKEIIEKGKKALEEADTEEKKKAAEEIKKIAYKAVEEVLEAYGELLVK
# B35: design_596_3e5f537c-0703-45f0-993f-ff416531349a_1315_dldesign_0_cycle1_af2pred (protein)
# chain: SITYKNKALAYLEAAKHALEVAKKNVGDLEKVKKAYEQAKKFVEKALEYASKVTPEFLAEAKAESEKILAEMEKVLKEAE
# B36: design_596_3e5f537c-0703-45f0-993f-ff416531349a_1299_dldesign_0_cycle1_af2pred (protein)
# chain: MSKKLTEALSAFNKAAAAAAKLIDEEAKKDPKKAAEVKKLLAKAVYEIDNPEKAAAYLEAAAKAATDAATKAELNAAAAEAKKLGEL
# B37: design_597_f3dcd2b3-c7aa-4b15-88bc-bbb8d01a18cd_430_dldesign_0_cycle1_af2pred (protein)
# chain: AVKEKLERAKKYAEETKKLAKELKKNPKFKKTAEEIEKEAEKVLEEAKKAAEKGDAEAVGEKATELRVLKTAAEQLLKAAK
# B38: design_596_3e5f537c-0703-45f0-993f-ff416531349a_1329_dldesign_0_cycle1_af2pred (protein)
# chain: MEASEELRKAIKYARELGEKGTEEHKKLAAEAVFYASSDPEKAIALLKEVAKDPKVKELAEKAIEHIKKLAEL
# Biological target: VTCN1, Q7Z7D3
# Sequence (Q7Z7D3 whole entry): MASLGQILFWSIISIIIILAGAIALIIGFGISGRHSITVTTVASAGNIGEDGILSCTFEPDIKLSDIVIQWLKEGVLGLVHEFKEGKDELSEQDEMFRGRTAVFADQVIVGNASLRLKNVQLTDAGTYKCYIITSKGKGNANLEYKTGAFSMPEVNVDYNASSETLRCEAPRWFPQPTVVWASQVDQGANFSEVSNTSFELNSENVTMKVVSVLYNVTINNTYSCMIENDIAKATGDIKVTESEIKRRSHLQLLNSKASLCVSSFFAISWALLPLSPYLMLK
row,Binder,binding in a display sort
1,B1,not found (inactive)
2,B2,not found (inactive)
3,B3,not found (inactive)
4,B4,not found (inactive)
5,B5,not found (inactive)
6,B6,not found (inactive)
7,B7,not found (inactive)
8,B8,not found (inactive)
9,B9,not found (inactive)
10,B10,not found (inactive)
11,B11,not found (inactive)
12,B12,not found (inactive)
13,B13,not found (inactive)
14,B14,not found (inactive)
15,B15,not found (inactive)
16,B16,not found (inactive)
17,B17,not found (inactive)
18,B18,not found (inactive)
19,B19,not found (inactive)

row,Binder,binding in a display sort
1,B20,not found (inactive)
2,B21,not found (inactive)
3,B22,not found (inactive)
4,B23,not found (inactive)
5,B24,not found (inactive)
6,B25,not found (inactive)
7,B26,not found (inactive)
8,B27,not found (inactive)
9,B28,not found (inactive)
10,B29,binds (active)
11,B30,not found (inactive)
12,B31,not found (inactive)
13,B32,not found (inactive)
14,B33,not found (inactive)
15,B34,not found (inactive)
16,B35,not found (inactive)
17,B36,not found (inactive)
18,B37,not found (inactive)
19,B38,not found (inactive)
